Our source for the Inhibition values is ChEMBL document CHEMBL1157539, “Thousands of chemical starting points for antimalarial lead identification” (Nature, 2010).

This assay concerns Plasmodium falciparum. The assay can be described thus: GSK_TCMDC: Inhibition of Plasmodium falciparum 3D7 in whole red blood cells, using parasite LDH activity as an index of growth. Test compounds present at 2uM. The class given is functional.
As usually defined, the Inhibition is the change of the read-out against control, counted positive when it falls. As for `CS(=O)(=O)n1c(CN2CCN(c3ncc(C(F)(F)F)cc3Cl)CC2)nc2ccccc21`, the Inhibition was 83%.

In turn, `Br.C=CCNC(CCCCC)c1ccc(OCCOc2ccc(C(CCCCC)NCC=C)cc2)cc1` (stereo not given) displayed an Inhibition of 88%. For the molecule `CCN(CC)CCCN(C(=O)Nc1c(Cl)cncc1Cl)c1nc(-c2ccc(F)cc2)cs1`, the Inhibition worked out at 100%.

In turn, `CC(C)(C)NCc1cc(Nc2ccnc3cc(Cl)ccc23)ccc1F` showed an Inhibition of 100%. For `Cc1cc2c(cc1C(F)(F)F)N(C(=O)Nc1cc(OCCN(C(C)C)C(C)C)cc(C(F)(F)F)c1)CC2.Cl`, the Inhibition is on record as 100%. `CN1CCC(c2c[nH]c3ccc(NC(=O)Nc4ccc(-c5ccncc5)c(Cl)c4Cl)cc23)CC1` gave an Inhibition of 100%.

Regarding `Cc1cc(NCC2CCN(CC3CCCCC3)C2)nc(Nc2ccc(Cl)cc2)n1` (stereo not given), the Inhibition is 100%. The value for `O=C(Nc1ccc(Br)cc1)N(CCN1CCOCC1)CC(O)COc1ccc(Cl)c(F)c1.O=C(O)C(F)(F)F` (stereo not given) was 98%. The molecule `Cc1ccc(CNC(=O)[C@H](Cc2ccccc2)Nc2cc(C)nc(NCCc3ccc(F)cc3)n2)cc1.O=C(O)C(F)(F)F` registered an Inhibition of 98%.

As for `COc1ccc(NC(=O)C2c3ccccc3C(=O)N(CC(C)C)C2c2cccs2)cc1OC` (stereo not given), the Inhibition is given as 100%. Regarding `Cl.OC(c1cccc(OCc2ccccc2)c1)C1CN(CCc2ccccc2)CCC1(O)c1ccccc1` (stereo not given), the Inhibition was 98%.

`Cc1cnc(NCCc2ccc(F)cc2)nc1N[C@@H](CC(C)C)C(=O)Nc1ccccc1.O=C(O)C(F)(F)F`: the Inhibition is on record as 87%.

`CCOc1ccc2c(c1)C(C)(c1ccc3c(c1)C(C)CC(C)(C)N3)CC(C)(C)N2` (stereo not given) registered an Inhibition of 94%. In the case of `COc1ccc(Nc2ncc(OC)c(Nc3ccccc3C(N)=O)n2)cc1N1CCN(C)CC1.O=CO`, the Inhibition came out at 100%. Take `Cc1ccc2[nH]ncc2c1N(CC1CCCCC1)c1ccnc(Nc2ccc(OCC(O)CN3CC=CCC3)cc2)n1.O=CO` (stereo not given): the Inhibition turned out to be 100%. The molecule `O=C(/C=C/c1ccc(Cl)c(Cl)c1)NCCCCCCN1CCCN(C(=O)Nc2ccc(Cl)c(C(F)(F)F)c2)CC1` yielded an Inhibition of 100%. Molecule `O=C(NCc1ccccc1[S+]([O-])c1ccccc1CO)C(F)(F)F` (stereo not given) yielded an Inhibition of 98%.

Regarding `C(=N\Nc1nccc2sc(-c3cccnc3)cc12)/c1cccnc1`, the Inhibition was 98%. The same measure for `O=C(Nc1cccc(-c2cccc(-c3nc4cc(C(F)(F)F)ccc4[nH]3)c2)c1)c1ccc(=O)[nH]n1`: 100%. `COc1ccc(Nc2nccc(N3CCC(NC(=O)Nc4cccc(OC)c4)C3)n2)cc1` (stereo not given): the Inhibition was found to be 99%.

For `CS(=O)(=O)c1ccc(CCNCc2ccc(-c3ccc(CN(C(=O)C4CC(=O)c5ccccc54)C4CCN(Cc5ccccc5)CC4)cc3)nc2)cc1.O=C(O)C(F)(F)F` (stereo not given), the Inhibition is reported as 100%. The molecule `COc1ccc2nccc([C@@H](O)CN3CCC(NC(=O)/C=C/c4cc([N+](=O)[O-])ccc4OC)CC3)c2c1` returned an Inhibition of 99%. The same measure for `FC(F)(F)c1cccc(CNCC2CCN(Cc3ccc4c(c3)OCO4)CC2)c1.O=C(O)C(F)(F)F`: 100%. For the molecule `COc1cccc(C(=O)NCc2cccs2)c1Oc1ccccc1`, the Inhibition is given as 98%. In turn, `CN(C(=O)NCCc1ccccc1)C1CCN(CCCCCNC(=O)/C=C/c2ccc(Cl)c(Cl)c2)CC1` showed an Inhibition of 93%. As to `Cc1c(CCC#N)c(NCc2ccccc2)n2c(nc3ccccc32)c1C#N`, the Inhibition is on record as 100%. `CC(C)C[C@H](NC(=O)c1cc2ccccc2s1)C(=O)N[C@H]1CCN(Cc2ccc(I)c(OC3CCN(C)C3)c2)C1.O=C(O)C(F)(F)F` (stereo not given in full) gave an Inhibition of 100%.

As to `CC(=O)c1cccc2[nH]c(C(=O)NC3CCC(CCN4CCc5ccc(C#N)cc5C4)CC3)cc12.Cl` (stereo not given), the Inhibition is recorded as 96%. The molecule `Cc1ccc(-n2cc(CNCCc3nc(C)c[nH]3)c(-c3ccc(F)cc3)n2)cc1` gave an Inhibition of 86%. As for `CC(C)CNCc1cccc(-c2cccc(CN(CCCN3CCN(C)CC3)C(=O)Nc3ccccc3)c2)c1.O=C(O)C(F)(F)F`, the Inhibition was determined as 95%. Consider `COc1ccccc1NC(=S)N/N=C/c1ccc(O)cc1O`, for which the Inhibition is 89%. The same measure for `Cc1cccc(CN2CCCN(Cc3cccc(C(=O)Nc4ccc(C(C)(C)C)cc4)c3)CC2)c1.O=C(O)C(F)(F)F`: 89%. As to `Cc1cccc2nc(-c3ccc(-c4cccc(CN5CCCC(O)C5)c4)s3)[nH]c12.O=C(O)C(F)(F)F` (stereo not given), the Inhibition came out at 95%. In turn, `CCN(CC)C(=O)C1CCCN(c2cc(C)nc(Nc3ccc(Cl)cc3)n2)C1` (stereo not given) displayed an Inhibition of 94%.

The molecule `CN(C)Cc1cccc(-c2cnc(N)c(-c3nc4cc(S(C)(=O)=O)ccc4[nH]3)c2)c1.O=C(O)C(F)(F)F` returned an Inhibition of 100%.
